Experimental data published in PubChem BioAssay (NCATS).
Results filed as inconclusive are left out. Values without a mark were called inactive. Active and inactive are the calls of the source. Calls come from the whole dose curve; as a rule, active = well fitted cell-killing curve with a large enough effect; inconclusive = small, poorly fitted or top-dose-only effect, or effect the other way; inactive = flat fitted curve, though single readings scatter.
% is set by controls: 0 for no effect and ±100 for the full control effect; potency is the fitted concentration of half-maximal effect.

The compounds below were run on Es-2 (assay: Primary qHTS to identify gynecologic anti-cancer compounds using libraries of approved drugs and bioactive compounds (AID 1345084; note: nearly all actives have a fitted effect of over 55% in size)). Settings: Gynecologic cancer cell panel viability, ATPlite luminescence, 48 h; series mostly up to 57.5 µM; activity change, negative = cytotoxicity: at the top concentration.
In short: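 ATP-based viability (ATPlite), 1,000 cells/well, 16 h pre-incubation, 48 h compound at 37 C, 5% CO2, 15 min RT before read.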
With `C/C=C(/C)C1C=CC2CC(C)CC(C)C2C1/C(O)=C1\C(=O)NC(CC(C)(O)C(=O)O)C1=O` (stereo not drawn) the “activity change, negative = cytotoxicity” value was -1.15% [at 25.3 µM]. `CS[C@]1(CO)C(=O)N2[C@H]3C(=CC=C[C@@H]3O)C[C@@]2(SC)C(=O)N1C` was tested, and the “activity change, negative = cytotoxicity” value was -0.44% [at 38.5 µM]. In the case of `COc1ccc2c3c4n(c2c1)[C@@H](C=C(C)C)OOC(C)(C)C[C@@H]4N1C(=O)[C@@H]2CCCN2C(=O)[C@]1(O)[C@H]3OCC=C(C)C`, the “activity change, negative = cytotoxicity” value is reported as -2.43% [at 25.3 µM]. In the case of `CC1=CC2/C=C(\C)CCCC(O)/C=C/C(=O)OC23C(=O)NC(CC(C)C)C3C1C` (stereo not drawn), the “activity change, negative = cytotoxicity” value is reported as 5.61% [at 38.5 µM]. In the case of `C=CC(C)(C)c1[nH]c2c(CC=C(C)C)cc(CC=C(C)C)cc2c1C[C@@H]1NC(=O)[C@H](C)NC1=O`, the “activity change, negative = cytotoxicity” value is reported as 3.74%. For `COc1cc(O)c2c(c1)/C=C/C[C@@H](O)[C@@H](O)C(=O)CCC[C@H](C)OC2=O`, the “activity change, negative = cytotoxicity” value was 9.99% [at 38.5 µM]. In the case of `CC(=O)O[C@H]1CC[C@H]2[C@@H]3CC[C@H]4CC(=O)C=C(C)[C@]4(C)[C@H]3CC[C@]12C`, the “activity change, negative = cytotoxicity” value is reported as -0.576%. For `COc1cc(N2CCN(C)CC2)ccc1N`, the “activity change, negative = cytotoxicity” value was 12.7%. `COCC(C(=O)OC1CC2CCC(C1)N2C)c1ccccc1` (stereo not drawn) was tested, and the “activity change, negative = cytotoxicity” value was -0.572%. `N#CC(O[C@@H]1O[C@H](CO)[C@@H](O)[C@H](O)[C@H]1O)c1ccccc1` (stereo partly drawn) was tested, and the “activity change, negative = cytotoxicity” value was 1.26%. For `CC[C@H]1C2CC3[C@@H]4N(C)c5ccccc5[C@]45C[C@@H]([C@H]2[C@H]5O)N3[C@H]1O`, the “activity change, negative = cytotoxicity” value was -0.0264% [at 38.5 µM]. `NC(=O)c1ncn2c1CN=C(c1ccccc1Br)c1cc(F)ccc1-2` was tested, and the “activity change, negative = cytotoxicity” value was -0.139%. For `Cc1c(N2C(=O)[C@@H]3[C@H](O)CCN3C2=O)ccc(C#N)c1Cl`, the “activity change, negative = cytotoxicity” value was -0.522%. In the case of `CC(=O)O[C@@H]1[C@H]2CC[C@H]3[C@@](C)(O)[C@@H]4C[C@H](O)C(C)(C)[C@@]4(O)[C@H](O)C[C@@]13C[C@@]2(C)O`, the “activity change, negative = cytotoxicity” value is reported as 1.68% [at 25.3 µM]. For `CC(=O)N1N=C(c2ccc(N)cc2)c2cc3c(cc2C[C@H]1C)OCO3`, the “activity change, negative = cytotoxicity” value was 2.01%. With `COC(=O)[C@]12CCCC(C)(C)C1CCc1cc(C(C)C)c(O)c(O)c12` (stereo partly drawn) the “activity change, negative = cytotoxicity” value was 5.53% [at 38.5 µM]. `COc1ccc(CN(C(=O)[C@@H](N)Cc2c(C)cc(C(N)=O)cc2C)[C@@H](C)c2ncc(-c3ccccc3)[nH]2)cc1C(=O)O` was tested, and the “activity change, negative = cytotoxicity” value was 0.234%. With `C=CC/C=C\C/C=C\CCCCCCCc1cc(O)cc(O)c1` the “activity change, negative = cytotoxicity” value was -1.01% [at 38.5 µM]. In the case of `CN1C2CCC1CC(OC(=O)N1Cc3ccccc3NC1=O)C2` (stereo not drawn), the “activity change, negative = cytotoxicity” value is reported as 2.09%. For `COC(=O)CC1CC2(C(=O)c3c(O)cccc3C2(O)C(=O)OC)C(C)O1` (stereo not drawn), the “activity change, negative = cytotoxicity” value was 3.57% [at 38.5 µM]. In the case of `c1cncc(OC[C@@H]2CCN2)c1`, the “activity change, negative = cytotoxicity” value is reported as 8.17%. In the case of `Cc1c(Cl)c(OCC(=O)N2CCN(C)CC2)nc2sc(C(=O)NC3CC3)c(N)c12`, the “activity change, negative = cytotoxicity” value is reported as 6.37%. For `CN1CCc2cc3c(cc2C1C1OC(=O)c2c1ccc1c2OCO1)OCO3` (stereo not drawn), the “activity change, negative = cytotoxicity” value was 0.983% [at 38.5 µM]. `C#CCO[C@H]1CN2CCC1CC2` was tested, and the “activity change, negative = cytotoxicity” value was 2.56%. In the case of `CC1CCCC(O)CC(=O)Cc2cc(O)cc(O)c2C(=O)O1` (stereo not drawn), the “activity change, negative = cytotoxicity” value is reported as 3.33% [at 38.5 µM]. For `COc1ccsc1CNCC[C@@]1(c2ccccn2)CCOC2(CCCC2)C1`, the “activity change, negative = cytotoxicity” value was -5.66%. With `C1=C(c2cnc[nH]2)c2ccsc2CC1` the “activity change, negative = cytotoxicity” value was 5.77%. `CC1=CC2(O)/C=C/C(C)(O)C(O)C(O)/C=C/C(=O)OC23C(=O)NC(CC(C)C)C3C1C` (stereo not drawn) was tested, and the “activity change, negative = cytotoxicity” value was 2.99% [at 25.3 µM]. With `C/C=C1/CN2CC[C@]34C(=Nc5ccc(OC)cc53)C2C[C@@H]1C4(CO)C(=O)OC` (stereo partly drawn) the “activity change, negative = cytotoxicity” value was 2.79% [at 38.5 µM]. For `Cc1cccc(NC(=O)N[C@H]2CN(C)c3ccccc3C(c3ccccc3)=N2)c1`, the “activity change, negative = cytotoxicity” value was -8.52%. `Oc1ccc2c3c1O[C@H]1c4[nH]c5c(N=C=S)cccc5c4C[C@@]4(O)[C@@H](C2)N(CC2CC2)CC[C@]314` was tested, and the “activity change, negative = cytotoxicity” value was 5.07%. In the case of `CO[C@@H]1[C@H](O)[C@@H](O[C@@H]2C[C@H]3CC[C@@H]4C(CC[C@]5(C)[C@@H](C6=CC(=O)OC6)CC[C@]45O)[C@@]3(C)[C@H](O)C2)O[C@H](C)[C@@H]1O` (stereo partly drawn), the Potency is reported as 178 nM (active). `C[C@@H]1CCC/C=C/[C@H]2C[C@@H](O)C[C@@H]2[C@@H](O)/C=C/C(=O)O1` was tested, and the Potency was 501 nM (active). For `C[C@]12CCC(=O)C=C1CC[C@@H]1[C@@H]2[C@@H](O)C[C@]2(C)C(=O)CC[C@@H]12`, the “activity change, negative = cytotoxicity” value was 6.38%. `CCC(C)(O)C1(C(=O)O)COC(=O)C1` (stereo not drawn) was tested, and the “activity change, negative = cytotoxicity” value was 4.16%. With `COC(=O)C1=COC(C)C2CN3CCC4(C(=O)Nc5ccccc54)C3CC12` (stereo not drawn) the “activity change, negative = cytotoxicity” value was 0.0851% [at 38.5 µM]. `CC1(C)C(=O)N(c2ccc(C#N)c(C(F)(F)F)c2)C(=O)N1CCCCO` was tested, and the “activity change, negative = cytotoxicity” value was -0.244%. For `O=C1N[C@@H](Cc2ccccc2)CN2CCCC[C@@H]12`, the “activity change, negative = cytotoxicity” value was 2.81%.
